Active and inactive are the calls of the source.
Legend:
[1] = system: PRMT1 (protein arginine N-methyltransferase 1); assay: small molecules binding arginine methyltransferase PRMT1 – biochemical, small-molecule microarray, 635 nm fluorescence, primary screen (AID 1088); conditions: higher = more signal;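 also: binding of Prmt1 protein to compounds spotted on small-molecule microarray slides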
[2] = growth effects on S. cerevisiae YJM789 – YJM789 clinical isolate, OD600, 24 h, basal, primary screen (AID 1089); conditions: higher = more signal, called active from +8 up or from −8 down;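 also: growth of clinical yeast isolate S. cerevisiae YJM 789 seeded 1000 cells per well; test concentration not given here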
[3] = S. pombe growth modifiers, basal conditions – strain 972, OD600, 24 h, no modulator, primary screen (AID 1090);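 also: basal condition with compound alone and no growth modifier present; test concentration not given here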; conditions: S. pombe 972 growth, higher = more signal, called active from +8 up or from −8 down
[4] = budding yeast growth modifiers under rapamycin – strain BY4716, OD600, 96 h, primary screen (AID 1091); also: test concentration not given here; conditions: S. cerevisiae BY4716 + rapamycin, higher = more signal, called active from +8 up or from −8 down
[5] = biological target: Torsin-1A-interacting protein 2 (Homo sapiens) (UniProt Q8NFQ8); assay: small molecules binding lysate-expressed LULL1 – cell lysate, human LULL1 lysate, 635/667 nm fluorescence, primary screen (AID 1092); conditions: small-molecule microarray, hLULL1 lysate binding, 635 nm fluorescence; higher = more signal;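 also: probe is lysate of COS7 cells overexpressing human LULL1; score merges per-feature 667 nm fluorescence with signal-to-noise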
Torsin-1A-interacting protein 2 (Homo sapiens), sequence (Q8NFQ8 whole entry, looked up): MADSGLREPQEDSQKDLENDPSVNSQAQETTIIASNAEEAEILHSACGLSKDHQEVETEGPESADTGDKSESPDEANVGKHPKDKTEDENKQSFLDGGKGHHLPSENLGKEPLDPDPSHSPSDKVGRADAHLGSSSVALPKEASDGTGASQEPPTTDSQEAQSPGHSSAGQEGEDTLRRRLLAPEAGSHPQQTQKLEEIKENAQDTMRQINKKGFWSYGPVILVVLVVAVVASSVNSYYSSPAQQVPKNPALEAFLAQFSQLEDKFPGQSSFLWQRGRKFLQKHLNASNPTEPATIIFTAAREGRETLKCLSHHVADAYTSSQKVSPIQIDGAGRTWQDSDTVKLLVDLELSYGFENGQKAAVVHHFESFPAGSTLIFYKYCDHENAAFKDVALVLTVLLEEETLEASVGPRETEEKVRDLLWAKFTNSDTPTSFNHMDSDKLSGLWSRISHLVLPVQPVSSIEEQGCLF

[6] = optical density change of DRC41 E. coli – strain DRC41, OD650, 24 h, E. coli filamentation project, primary screen (AID 1093);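 also: MC1000 strain lacking acrAB efflux and sulA so SOS filamentation is blocked; test concentration not given here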; conditions: E. coli DRC41 growth, higher = more signal, called active from +8 up or from −8 down
[7] = probe aLefty2 binding to arrayed compounds – biochemical, biotinylated probe, 635/667 nm fluorescence, primary screen (AID 1094); conditions: small-molecule microarray, higher = more signal;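 also: score merges spot fluorescence near 667 nm with spot signal-to-noise ratio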
[8] = system: Noggin (protein binding on small-molecule microarray); assay: small molecules binding Noggin protein – biochemical, 635/667 nm fluorescence, primary screen (AID 1095); conditions: 635 nm fluorescence, higher = more signal;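 also: score merges 667 nm feature fluorescence with signal to noise over triplicate slides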
[9] = biological target: Neurogenic locus notch homolog protein 3 (Homo sapiens) (UniProt Q9UM47); assay: small molecules binding NOTCH3 protein – biochemical, 635/667 nm fluorescence, primary screen (AID 1096); conditions: small-molecule microarray, 635 nm fluorescence, higher = more signal
Neurogenic locus notch homolog protein 3 (Homo sapiens), sequence (Q9UM47 whole entry, looked up): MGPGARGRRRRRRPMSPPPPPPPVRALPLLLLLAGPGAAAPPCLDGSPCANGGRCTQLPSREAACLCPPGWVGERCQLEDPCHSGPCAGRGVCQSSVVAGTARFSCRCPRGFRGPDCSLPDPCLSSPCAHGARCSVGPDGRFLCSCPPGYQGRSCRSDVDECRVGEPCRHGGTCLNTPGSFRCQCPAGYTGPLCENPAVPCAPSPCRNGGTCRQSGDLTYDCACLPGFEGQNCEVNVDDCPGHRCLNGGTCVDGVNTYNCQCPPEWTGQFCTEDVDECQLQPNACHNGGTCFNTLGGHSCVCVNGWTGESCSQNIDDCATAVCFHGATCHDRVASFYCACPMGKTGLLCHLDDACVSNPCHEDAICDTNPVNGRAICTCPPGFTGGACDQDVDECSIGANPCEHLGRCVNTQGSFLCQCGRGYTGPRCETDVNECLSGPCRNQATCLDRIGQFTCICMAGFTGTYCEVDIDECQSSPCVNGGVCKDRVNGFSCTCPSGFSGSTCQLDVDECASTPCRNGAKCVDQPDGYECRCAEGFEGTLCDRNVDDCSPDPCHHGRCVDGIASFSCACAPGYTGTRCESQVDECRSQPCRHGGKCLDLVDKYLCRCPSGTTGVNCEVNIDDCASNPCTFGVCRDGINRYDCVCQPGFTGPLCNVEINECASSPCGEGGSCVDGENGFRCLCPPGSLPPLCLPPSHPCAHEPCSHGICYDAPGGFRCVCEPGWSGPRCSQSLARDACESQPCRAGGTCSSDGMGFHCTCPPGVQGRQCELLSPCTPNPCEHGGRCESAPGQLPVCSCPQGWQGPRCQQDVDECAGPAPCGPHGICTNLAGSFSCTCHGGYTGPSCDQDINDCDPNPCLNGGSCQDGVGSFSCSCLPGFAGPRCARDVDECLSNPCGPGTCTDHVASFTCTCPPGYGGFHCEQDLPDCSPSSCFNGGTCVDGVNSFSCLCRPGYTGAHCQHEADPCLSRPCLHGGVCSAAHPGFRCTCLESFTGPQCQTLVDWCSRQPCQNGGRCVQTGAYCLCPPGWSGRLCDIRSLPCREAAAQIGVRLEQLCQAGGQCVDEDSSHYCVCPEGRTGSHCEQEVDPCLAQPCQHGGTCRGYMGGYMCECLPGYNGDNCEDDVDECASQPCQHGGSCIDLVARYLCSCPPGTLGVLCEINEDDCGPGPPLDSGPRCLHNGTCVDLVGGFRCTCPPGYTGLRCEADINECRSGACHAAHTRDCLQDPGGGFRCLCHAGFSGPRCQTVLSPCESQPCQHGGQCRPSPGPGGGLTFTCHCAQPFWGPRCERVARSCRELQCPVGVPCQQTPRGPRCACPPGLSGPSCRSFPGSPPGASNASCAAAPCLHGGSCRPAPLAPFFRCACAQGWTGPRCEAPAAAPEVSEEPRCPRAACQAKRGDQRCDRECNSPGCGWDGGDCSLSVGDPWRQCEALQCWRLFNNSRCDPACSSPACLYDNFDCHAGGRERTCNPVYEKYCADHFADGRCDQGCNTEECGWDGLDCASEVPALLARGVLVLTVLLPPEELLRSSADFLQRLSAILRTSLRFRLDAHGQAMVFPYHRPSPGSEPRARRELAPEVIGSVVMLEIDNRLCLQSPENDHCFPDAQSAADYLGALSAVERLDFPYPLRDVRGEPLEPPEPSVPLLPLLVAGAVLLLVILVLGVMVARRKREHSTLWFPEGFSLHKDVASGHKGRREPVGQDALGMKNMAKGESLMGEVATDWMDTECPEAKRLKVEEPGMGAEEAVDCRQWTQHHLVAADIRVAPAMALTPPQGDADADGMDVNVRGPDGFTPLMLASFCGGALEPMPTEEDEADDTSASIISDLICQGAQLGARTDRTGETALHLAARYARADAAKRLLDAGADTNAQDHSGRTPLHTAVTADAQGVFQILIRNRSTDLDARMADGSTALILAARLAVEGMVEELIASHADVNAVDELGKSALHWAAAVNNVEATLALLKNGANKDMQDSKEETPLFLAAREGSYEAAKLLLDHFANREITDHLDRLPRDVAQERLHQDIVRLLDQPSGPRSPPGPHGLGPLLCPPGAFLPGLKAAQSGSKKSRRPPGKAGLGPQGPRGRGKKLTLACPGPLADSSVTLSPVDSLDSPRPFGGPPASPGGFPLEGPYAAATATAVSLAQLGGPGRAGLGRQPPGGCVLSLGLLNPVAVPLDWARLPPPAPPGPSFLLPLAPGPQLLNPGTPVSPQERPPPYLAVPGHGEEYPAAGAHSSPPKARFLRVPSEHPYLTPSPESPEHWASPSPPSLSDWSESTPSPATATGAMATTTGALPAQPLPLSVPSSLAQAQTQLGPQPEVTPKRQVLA

[10] = probe aEGFR binding to arrayed compounds – biochemical, biotinylated probe, 635/667 nm fluorescence, primary screen (AID 1097); conditions: small-molecule microarray, higher = more signal;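 also: probe is a biotinylated anti-EGFR antibody binding compounds printed on slides; score combines fluorescence near 667 nm and signal to noise of each spot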

SMILES	composite z-score [1]	z-score [2]	z-score [3]	z-score [4]	composite z-score [5]	z-score [6]	composite z-score [7]	composite z-score [8]	composite z-score [9]	composite z-score [10]
CCOC(=O)[C@H](Cc1ccccc1)NC(=O)CCC1CC(OC(=O)NCCc2ccc(F)cc2)CC2(CCCC(COC(=O)NCc3ccccc3)O2)O1 (stereo not given in full)	1.56	-0.522 (inactive)	0.653 (inactive)	0.6 (inactive)	0.999	0.413 (inactive)	-0.0965	0.644	1.04	-0.0146
CCOC(=O)[C@H](CC(C)C)NC(=O)CCC1CC(OC(=O)NCCc2ccc(F)cc2)CC2(CCCC(COC(=O)NCCc3ccc(Cl)cc3)O2)O1 (stereo not given in full)	1.26	-0.623 (inactive)	0.485 (inactive)	-0.518 (inactive)	1.97	-0.296 (inactive)	-0.0021	0.948	0.773	-0.123
C[C@H](ON=C1[C@H]2CCn3c(=O)n(-c4ccccc4)c(=O)n3[C@H]2[C@H](O)[C@@H]2O[C@H]12)c1cn([C@H](CO)Cc2ccccc2)nn1	0.171	-0.915 (inactive)	-0.348 (inactive)	-0.173 (inactive)	0.664	0.547 (inactive)	-0.175	0.222	0.518	0.0544
CO[C@@H]1COC(=O)[C@@H](C)COC(=O)[C@@H](C)NC(=O)CC=C[C@@H]1C	1.55	-2.2 (inactive)	-1.61 (inactive)	-2.47 (inactive)	-0.963	-0.801 (inactive)	-0.154	1.6	-0.0403	-0.0041
COc1cccc([C@H]2Oc3ccc(OC)cc3C(=NOC[C@@H](O)COCc3ccco3)[C@@H]2O)c1	-1.03	-2.24 (inactive)	-1.36 (inactive)	-1.22 (inactive)	-1.32	0.32 (inactive)	-0.103	-0.149	-1.88	-0.274
CCOC(=O)[C@H](CC(C)C)NC(=O)CCC1CC(OC(=O)NCCc2ccc(F)cc2)CC2(CCCC(COC(=O)NCCOc3ccccc3)O2)O1 (stereo not given in full)	1.56	0.407 (inactive)	0.374 (inactive)	-0.445 (inactive)	2.21	-0.552 (inactive)	-0.0965	0.676	1.11	-0.0828
CC(C)=CCCC(C)=CCON=C1C[C@@H](O)[C@@H](O)[C@@H]2[C@@H]3C(=O)N(c4ccc(F)cc4F)C(=O)[C@@H]3CC[C@@H]12	1.11	0.918 (inactive)	-2.43 (inactive)	-0.496 (inactive)	-0.0426	1.34 (inactive)	0.0054	0.888	0.678	-0.0381
C#CCCCON=C1[C@H]2CCn3c(=O)n(C)c(=O)n3[C@H]2[C@H](O)[C@@H]2O[C@H]12	-0.677	0.516 (inactive)	-0.377 (inactive)	0.658 (inactive)	-0.0133	-0.305 (inactive)	-0.132	1.18	0.891	-0.148
CCOC(=O)[C@H](Cc1ccccc1)NC(=O)CCC1CC(OC(=O)NCc2cccc3ccccc23)CC2(CCCC(COC(=O)NCc3ccccc3)O2)O1 (stereo not given in full)	1.04	-2.28 (inactive)	-2.51 (inactive)	-0.414 (inactive)	0.728	-1.42 (inactive)	-0.0931	0.547	0.955	-0.142
CC1O[C@H]2C3=C(C(=O)[C@@H]4O[C@@H]4[C@H]3O)[C@@H]1C1[C@@H](C)OC=C3[C@H](O)C4O[C@@H]4C(=NOCc4ccccc4)[C@]312 (stereo not given in full)	-0.543	0.247 (inactive)	-0.602 (inactive)	0.089 (inactive)	0.578	-0.42 (inactive)	-0.192	0.521	-0.128	-0.148
COC(=O)[C@H](C)NC(=O)CCC1CC(OC(=O)NCCc2ccc(F)cc2)CC2(CCCC(COC(=O)NCCC(C)C)O2)O1 (stereo not given in full)	0.173	-1.79 (inactive)	-0.148 (inactive)	-0.104 (inactive)	2.22	-0.641 (inactive)	-0.209	1.06	0.49	-0.111
CCC1=NOC(CCC2CC(OC(=O)NCc3cccc4c3OCO4)CC3(CCCC(COC(=O)NCCc4ccccc4OC)O3)O2)C1 (stereo not given)	1.26	-0.873 (inactive)	0.168 (inactive)	0.327 (inactive)	2.38	1.11 (inactive)	-0.099	0.079	0.53	-0.0424
C=CC1=C[C@H](O)[C@@H]2O[C@@H]2C12OCCCO2	-0.12	-0.532 (inactive)	0.199 (inactive)	-0.138 (inactive)	-0.119	-0.0339 (inactive)	-0.244	0.412	-0.239	0.009
COC(=O)[C@H](C)NC(=O)CCC1CC(OC(=O)NCc2ccc3c(c2)OCO3)CC2(CCCC(COC(=O)NCCc3ccccc3OC)O2)O1 (stereo not given in full)	0.472	-1.21 (inactive)	0.124 (inactive)	-0.167 (inactive)	1.89	0.872 (inactive)	-0.166	0.181	0.0607	-0.0798
C[C@@H](c1ccccc1)N1C(=O)[C@H]2[C@H]3[C@H](O)[C@H](O)CC(=NO[C@@H]4O[C@H](CO)[C@@H](O)[C@H](O)[C@H]4O)[C@@H]3CC[C@H]2C1=O	0.0967	0.114 (inactive)	0.149 (inactive)	-0.967 (inactive)	0.652	0.345 (inactive)	-0.126	0.111	0.372	0.0271
COC(=O)CC=C[C@@H](C)[C@@H](C=NO[C@@H]1O[C@H](COC(C)=O)[C@@H](OC(C)=O)[C@H](OC(C)=O)[C@H]1OC(C)=O)NS(=O)(=O)c1ccc(C)cc1	1.41	0.0457 (inactive)	-0.23 (inactive)	-0.615 (inactive)	-0.147	-1.32 (inactive)	-0.134	0.521	0.545	-0.152
CCOC(=O)[C@H](CC(C)C)NC(=O)CCC1CC(OC(=O)NCc2cccc3ccccc23)CC2(CCCC(COC(=O)NCc3cccc(C(F)(F)F)c3)O2)O1 (stereo not given in full)	0.221	0.533 (inactive)	0.171 (inactive)	0.289 (inactive)	0.135	0.294 (inactive)	-0.251	0.582	0.359	-0.137
O=C1C[C@@H](O)[C@@H](O)[C@@H]2[C@@H]3C(=O)N(c4cccc(Oc5ccccc5)c4)C(=O)[C@@H]3CC[C@H]12	-0.129	0.157 (inactive)	0.462 (inactive)	0.469 (inactive)	0.685	0.378 (inactive)	-0.156	0.292	1.02	-0.145
CC(CCN1CCCc2nc(C)c(C)cc21)=NOC(C)CN1CCCCc2nc(C)c(C)cc21 (stereo not given)	1.49	-0.415 (inactive)	0.435 (inactive)	0.837 (inactive)	1.22	0.597 (inactive)	0.0012	0.923	1.08	0.406
COc1ccc(O[C@H]2C=C[C@@H](c3ccccc3)O[C@@H]2COC(=O)CCC(C)=NOC[C@@H](O)[C@H]2O[C@@H]3OC(C)(C)O[C@@H]3[C@H]2O)cc1	1.34	0.671 (inactive)	0.0839 (inactive)	-0.37 (inactive)	1.48	0.875 (inactive)	-0.103	1.41	0.763	-0.0592
CCOC(=O)[C@H](CC(C)C)NC(=O)CCC1CC(OC(=O)NCc2cccc3ccccc23)CC2(CCCC(COC(=O)NCCC(C)C)O2)O1 (stereo not given in full)	0.554	-3.9 (inactive)	-2.7 (inactive)	-1.89 (inactive)	0.691	-0.77 (inactive)	-0.221	0.543	0.144	0.0031
COc1ccc(O[C@H]2C=C[C@@H](c3ccccc3)O[C@@H]2COC(=O)CCC(C)=NOC(C)CN2CCCc3nc(C)c(C)cc32)cc1 (stereo not given in full)	1.35	0.194 (inactive)	-0.629 (inactive)	-0.0642 (inactive)	1.36	1.43 (inactive)	-0.0345	0.755	1.01	-0.0106
COc1ccc(C#C[C@@H]2C=C[C@H](OC(C)=O)[C@@H](COC(C)=O)O2)cc1	0.474	-0.551 (inactive)	-2.35 (inactive)	-0.451 (inactive)	0.387	1.04 (inactive)	0.0164	0.622	0.493	-0.122
CCOC(=O)NN=C1C[C@@H](O)[C@@H](O)[C@@H]2[C@@H]3C(=O)N(C(C)(C)C)C(=O)[C@@H]3CC[C@H]12	-0.247	0.438 (inactive)	0.277 (inactive)	-0.397 (inactive)	-0.3	0.443 (inactive)	-0.101	0.708	0.235	0.039
CC(C)(C)N1C(=O)[C@H]2[C@H]3[C@H](O)C=CC(=O)[C@@H]3CC[C@H]2C1=O	-0.832	0.985 (inactive)	0.632 (inactive)	1.12 (inactive)	-0.117	0.208 (inactive)	-0.0258	0.891	0.604	0.0469
CO[C@@H]1COC(=O)CC=C[C@H](C)[C@H](OC)COC(=O)[C@H](C)NC(=O)CC=C[C@H]1C	1.53	0.419 (inactive)	-0.245 (inactive)	0.329 (inactive)	-0.207	1.2 (inactive)	-0.228	1.83	0.273	-0.0109
O=C1[C@H]2[C@H]3[C@H](O)[C@H](O)CC(=NOC[C@@H](O)COCc4ccco4)[C@@H]3CC[C@H]2C(=O)N1C[C@@H]1CCCO1	1.37	0.715 (inactive)	1.01 (inactive)	0.714 (inactive)	-0.239	1.05 (inactive)	-0.0732	0.997	0.395	-0.344
O=c1n(-c2ccccc2)c(=O)n2n1CC[C@@H]1C(=NOCc3ccccc3)[C@H]3O[C@H]3[C@@H](O)[C@@H]12	-0.955	-0.434 (inactive)	-0.326 (inactive)	-0.871 (inactive)	-0.0733	-0.619 (inactive)	-0.274	-0.131	0.116	-0.0531
CC(=O)Nc1ccc([C@@H]2N[C@H](C(=O)O)CC[C@H]2C)cc1	0.0579	0.216 (inactive)	-0.228 (inactive)	0.634 (inactive)	0.184	0.622 (inactive)	-0.139	0.399	0.626	-0.0493

From PubChem BioAssay
